# Sampled rows, rich in hits. Any-hit rate of the full collection: about 5.9%.
# Gal4-VP16 FLuc: inhibits Gal4-VP16 luciferase reporter, ROR gamma counter-screen | Drosophila S2 Gal4-VP16 UAS-luciferase, luminescence, 20 h | Potency, µM (series often up to 53.6 µM), for inactives: top-dose activity, negative = inhibition, usual class: inhibitors | 310,000 tested, 3.5% active | AID 2546;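 further: Gal4-VP16 expression switched on by copper sulfate through the metallothionein promoter; on the % scale 0 is the no-effect control and ±100 the full control effect; nearly all actives have a fitted effect of over 50% in size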
# HEK293 tox: cytotoxicity in counter-screen for GLP-1R inverse agonists; HEK293 cAMP-luciferase reporter cells, luminescence, 24 h; Potency, µM (doses to about 38.3 µM), without a hit: at the highest dose activity change, negative = inhibition, usual class: inhibitors; 410,000 tested, 0.13% active; AID 624418;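 further: loss of luciferase light is scored as toxicity; on the % scale 0 is the no-effect control and ±100 the full control effect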
#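 Compound-treated cells are incubated 24 hr at 37 deg C under 5% CO2 after a 12 hour attachment period, then luciferase detection reagent is added and luminescence is measured following 12 min at room temperature; lowered signal indicates toxicity.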
# RORgamma inh: blocks mouse ROR gamma transcriptional activity. Drosophila S2 Gal4-RORgamma UAS-luciferase reporter, 20 h. 310,000 tested, 5.4% active. AID 2551. P51450. Potency, µM (highest dose often 53.6 µM), for inactives: top-dose activity change, negative = inhibition, hits mostly inhibitors; further: on the % scale 0 is the no-effect control and ±100 the full control effect; nearly all actives have a fitted effect of over 60% in size
# Target sequence (P51450 whole entry, looked up, the tested form may be a part): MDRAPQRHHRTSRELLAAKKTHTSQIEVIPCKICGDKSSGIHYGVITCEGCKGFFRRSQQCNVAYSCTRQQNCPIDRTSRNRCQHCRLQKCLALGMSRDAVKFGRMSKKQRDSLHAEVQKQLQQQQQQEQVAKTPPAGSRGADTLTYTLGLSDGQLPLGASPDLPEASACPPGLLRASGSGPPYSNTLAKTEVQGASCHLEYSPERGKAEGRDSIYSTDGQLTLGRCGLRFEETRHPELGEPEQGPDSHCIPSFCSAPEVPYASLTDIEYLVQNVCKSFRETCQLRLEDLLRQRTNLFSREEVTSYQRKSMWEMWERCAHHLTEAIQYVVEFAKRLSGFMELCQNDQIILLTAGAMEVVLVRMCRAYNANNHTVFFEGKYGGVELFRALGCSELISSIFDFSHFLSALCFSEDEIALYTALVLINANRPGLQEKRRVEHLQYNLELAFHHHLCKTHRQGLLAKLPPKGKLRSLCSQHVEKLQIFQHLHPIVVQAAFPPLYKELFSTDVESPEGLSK
#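 Using a luciferase readout, inhibitors were identified by reduced reporter activity in Drosophila cells coexpressing a copper-inducible Gal4–ROR gamma fusion and UAS-driven Photinus luciferase, incubated 20 hr after 700 uM copper sulfate.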
# GLP1R ag: activates the human GLP-1 receptor; P43220; HEK293 GLP-1R CRE-luciferase, luminescence, 4-6 h; cells express a hypersensitive GLP-1R form; Potency, µM (top dose mostly 45.6 µM), without a hit: top-dose activation, hits mostly activators; 380,000 tested, 0.007% active; AID 624172; further: % of control where 0% means no effect
# GLP-1R inv ag: inverse agonists of human GLP-1 receptor | P43220 | HEK293 GLP-1R CRE-luciferase, luminescence, 24 h; GLP-1R form is constitutively active | Potency, µM (series often up to 38.3 µM), for the others: at the highest dose activity change, negative = inhibition, hits mostly inhibitors | 410,000 tested, 1.6% active; further: on the % scale 0 is the no-effect control and ±100 the full control effect; nearly all actives have a fitted effect of over 55% in size
#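 HEK293 cells stably co-expressing a cAMP-responsive luciferase reporter and constitutively active GLP-1R were seeded, incubated 12 h, then exposed to compounds for 24 h at 37 C. Luminescence was read 12 min after detection reagent; inverse agonists lower signal.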
# Numbers without * were called inactive; ? = inconclusive; . = no result given; [ ] = remark or other dose. The call rests on the fitted dose curve; in most records, active means well fitted curve in the direction sought with a large enough effect; inconclusive means small, poorly fitted or top-dose-only effect, or another doubt; inactive means no such curve, though single readings can be large; an effect the other way counts as inactive or inconclusive. Potency means the concentration at half of the fitted maximal effect.
SMILES,Gal4-VP16 FLuc,HEK293 tox,RORgamma inh,GLP1R ag,GLP-1R inv ag
COc1ccc(CNC(=O)c2ccc3nc(C(C)C)oc3c2)cc1OC,.,-9%,.,.,-24%
O=C(Cn1cc(S(=O)(=O)Cc2ccc(F)cc2)c2ccccc21)NCc1ccccc1Cl,.,-9%,.,.,-15%
O=C(O)CSCc1cn2cc(Cl)ccc2n1,-24%,-3%,-10%,0%,0%
Cc1cccc(CN(CC(=O)N/N=C/c2ccco2)S(=O)(=O)c2ccc(Cl)cc2)c1,-25%,1%,-34%,1%,?
Cc1cc(C)c2nc(NC(=O)c3ccco3)sc2c1,10µM*,-3%,4.5µM*,-5%,?
Cc1cc(NS(=O)(=O)c2ccc(NC(=O)COc3ccccc3Br)cc2)no1,.,-9%,.,.,6%
C=CCn1c(-c2csc(-c3ccccc3)n2)n[nH]c1=S,0.71µM*,11µM*,4µM*,7%,?
CCCCn1c(SCc2ccc(C(=O)OC)o2)nc2cc(S(N)(=O)=O)ccc21,10µM*,5%,-16%,?,131%
COc1ccc(Nc2nc(N3CCCCC3)c3ccccc3n2)cc1,7.1µM*,?,18µM*,-6%,5.6µM*
CCCCC/C=C\C/C=C\C/C=C\CCCCCCC(=O)NC(C)C(=O)O (stereo unspecified),0%,.,4%,.,.
CCOc1ccc(N=Nc2c(=O)[nH]n3c(C)cc(C)nc23)cc1,-6%,7%,?,-7%,23%
Cc1noc(/C=C/c2ccccc2F)c1S(=O)(=O)N1CCC(C(=O)N2CCOc3ccccc32)CC1,.,-6%,.,.,7%
CCC1=NN(C(=O)c2ccc([N+](=O)[O-])cc2)C(O)(c2ccccc2)C1 (stereo unspecified),?,?,-35%[1.91 µM],11%,0.79µM*
CCOc1ccccc1NC(=S)N1CCN(c2nc(-c3cccc(OC)c3)cs2)CC1,7.9µM*,8%,4µM*,0%,?
Cc1cccc(NC(=S)NCC(C)CSc2ccc(Cl)cc2)c1 (stereo unspecified),5.6µM*,?,3.2µM*,-7%,?
CC(C)(C)n1nnnc1C(c1ccc(F)cc1)N(Cc1ccc(F)cc1)Cc1ccco1 (stereo unspecified),-11%[0.365 µM],2%,11µM*,-5%,?
COc1cccc(CNC(=O)CSc2nc3ccccc3nc2Cc2ccc(C)cc2)c1OC,.,-3%,.,0%,4%
O=C(c1cc(-c2ccc(Cl)cc2)on1)N1CCCCCC1,4%,-4%,-24%,5%,-22%
CCOc1ccc2c(c1)c(N=NC(=N)N)c(O)n2C,1%,?,-5%,12%,-2%
O=C1NC(c2ccccn2)Nc2sc3c(c21)CCC3 (stereo unspecified),?,-10%,14µM*,12%,?
C=CCN1C(c2ccc(Br)cc2)=CS/C1=C(\C#N)c1nnc(N2CCOCC2)n1-c1ccccc1,.,-25%,.,2%,7.1µM*
Cc1ccc(C(=O)CSc2nnnn2C(C)C)c(C)c1,13µM*,-4%,11µM*,-4%,4.5µM*
CCOc1ccc(/C=N/Nc2ccccn2)cc1OC,?,16%,10µM*,14%,13%
CN1CCN(c2ncc3ncc(=O)n(CCC#N)c3n2)CC1,-4%,.,-22%,.,.
COc1ccc(NC(=O)COC(=O)c2c3c(nc4ccccc24)CCCC3)cc1,-6%,-14%,-6%,-18%,?
SMILES,Gal4-VP16 FLuc,HEK293 tox,RORgamma inh,GLP1R ag,GLP-1R inv ag
CC(C)(C)c1ccc(S(=O)(=O)NCc2ccc3c(c2)CCN3C(=O)c2ccccc2)cc1,.,-12%,.,.,?
CCCC(c1nnnn1CC1CCCO1)N1CCN(c2cc(Cl)ccc2C)CC1 (stereo unspecified),0%,-12%,-18%,20%,8.9µM*
CC[C@@H]1/C=C(\C)C[C@H](C)C[C@H](OC)[C@H]2O[C@@](O)(C(=O)C(=O)N3CCCC[C@H]3C(=O)O[C@H](/C(C)=C/[C@@H]3CC[C@H](Cl)[C@H](OC)C3)[C@H](C)[C@@H](O)CC1=O)[C@H](C)C[C@@H]2OC,-19%,.,4%,26%,.
CCOc1ccc(NC(=O)Cn2sc3nc(C)cc(C)c3c2=O)cc1,11µM*,-4%,?,1%,40%
Cc1cc(C)nc(SCC(=O)Nc2nc(-c3ccccc3)c(-c3ccccc3)o2)n1,20µM*,-16%,11µM*,-5%,?
Cc1cccc(N2C(=O)C(Cc3ccccc3)NC2=S)c1 (stereo unspecified),?,4%,?,2%,?
CCOC(=O)c1c(-c2ccc(Br)cc2)csc1NC(=O)c1ccc(F)cc1,.,6%,.,.,-1%
CCCCNC(=S)NC1CCCC1,18µM*,?,10µM*,-9%,?
CCOc1ccc(CSC2=NCCN2)cc1[N+](=O)[O-],-7%,?,-29%,14%,?
CCN(CC)S(=O)(=O)c1ccc(N/N=C/c2cc(OC)ccc2O)nc1,11µM*,?,4.5µM*,1%,?
COc1ccc(OC)c(-c2cc(C(=O)NC(C)c3ccccc3)no2)c1 (stereo unspecified),.,39%,.,.,-9%
CC(C)=CCn1cnc2c1C(NOCc1ccccc1)=NCN2,-19%,.,3%,.,.
Cc1cccnc1NC(=S)NC(=O)/C=C/c1ccco1,7.9µM*,-12%,2.8µM*,-1%,41%
COc1ccc(CC(=O)NNc2ncnc3c2cnn3-c2ccc(C)cc2)cc1,?,1%,-38%,-1%,-12%
Cc1ccc(Nc2nc(N/N=C\c3ccc4c(c3)OCO4)nc(N3CCOCC3)n2)cc1,-18%,?,8.9µM*,9%,4.5µM*
O=C(Cc1ccccc1)NNc1ccc2ccccc2c1,2%,-15%,?,-1%,0.56µM*
CC1CN(C(=S)SCC(=O)c2ccc([N+](=O)[O-])cc2)CC(C)O1 (stereo unspecified),3%,?,18%,15%,?
COc1ccc(/C=C/C(=O)Nc2ccccc2C(=O)O)cc1OC,7.9µM*,.,3.5µM*,-6%,.
CC(CCc1ccccc1)NC(=O)c1ccc(NC(=O)c2cccc(Br)c2)cc1 (stereo unspecified),-10%,-16%,0%,-4%,?
CCc1ccc(/C=C2\SC(=S)N(CCCC(=O)Nc3ccccn3)C2=O)cc1,1.4µM*,-20%,0.28µM*,-2%,?
CS(=O)(=O)N1CCc2cc(C(=O)Nc3ccc(Cl)c(C(F)(F)F)c3)ccc21,.,?,.,.,10µM*
CC1=NN(C(=O)c2ccoc2C)C(O)(C(F)(F)F)C1 (stereo unspecified),10µM*,?,3.5µM*,8%,?

# Screening results: PubChem, National Center for Advancing Translational Sciences (NCATS)
